Compounds with a hit are over-represented: about 2.2% of the library has one in this group of screens.
APP 5UTR inh = APP translation inhibition. inhibition, % at 2 µM. SH-SY5Y APP 5'UTR-luciferase reporter, luminescence. 0.82% of 190,000 active. AID 1285;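 active = inhibition above a set limit, derived from the sample mean plus 3 SD, cut at about 45% in these data; inconclusive = one replicate passes the limit while the other fails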
IEC-6 tox = kills IEC-6 intestinal cells in KLF5 counter-screen; 0.78% of 290,000 active; AID 1825; inhibition, % at 5 µM; IEC-6 cytotoxicity, luminescence viability; in the data active = inhibition above about 22%
KLF5 inhibitor = inhibitors of KLF5 expression; 0.23% of 290,000 active; DLD-1 KLF5 promoter-luciferase reporter, luminescence; inhibition, % at 5 µM;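 active = inhibition above a per-plate limit of that plate's mean compound inhibition plus 3 SD, cut at about 60% in these data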;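 also: higher means less KLF5 promoter-driven luciferase light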
aSyn 5UTR inh = MLPCN primary screen, SNCA 5' untranslated region; inhibition, % (tested at 7.5 µM); alpha-synuclein 5'UTR reporter, inhibitor activity; 0.82% of 300,000 active; AID 1813; in the data active = inhibition above about 60%; inconclusive = no clear call, values can overlap the other calls;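 also: H4 neuroglioblastoma cells stably carrying SNCA 5'UTR luciferase fusion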
BaF3 tox = reduces parental Ba/F3 cell viability, JAK2V617F counter-screen; CellTiter-Glo ATP luminescence; inhibition, % at 5.6 µM; 1.1% of 220,000 active; AID 1486;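 active = inhibition above a per-campaign cutoff, the mean inhibition of all tested compounds plus 3 SD, cut at about 27% in these data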
Ba/F3 V617F tox = reduce viability of Ba/F3 cells dependent on JAK2V617F. AID 1446. 1.1% of 220,000 active. inhibition, % at 5.6 µM. Ba/F3 EpoR-JAK2V617F viability, ATP luminescence;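 active = inhibition above the campaign mean plus 3 SD over all tested compounds, cut at about 24% in these data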;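 also: cytokine-independent growth of Ba/F3 cells driven by EpoR plus mutant JAK2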
Of the large screens only hits and unclear results are named; the others gave an inactive call.

NC(=O)N=Nc1c(O)[nH]c2ccc([N+](=O)[O-])cc12	none (no result: APP 5UTR inh)
CSc1ccc(CN2CCCC(CNC(=O)c3ccc(F)cc3)C2)cc1 (stereo not given)	none
N#CC[n+]1cc(-c2ccc(Cl)cc2)n2c1CCC2	none
CC1CCN(c2nc3ccc(C(=O)O)cc3s2)CC1	APP 5UTR inh 45.6, aSyn 5UTR inh 106.0
O=C(Nc1ccccc1N1CCOCC1)c1cccc(F)c1	none
CCN1CCN(C(=S)Nc2ccc(Cl)cc2)CC1	BaF3 tox 35, Ba/F3 V617F tox 25
Cc1ccc(-c2cc3c(nn2)-c2ccccc2C3=O)cc1	aSyn 5UTR inh 86 (no result: APP 5UTR inh)
Cc1nc(C(=O)O)sc1C1(C)CC(c2cccc([N+](=O)[O-])c2)=NO1 (stereo not given)	none (no result: APP 5UTR inh, IEC-6 tox, KLF5 inhibitor, BaF3 tox, Ba/F3 V617F tox)
Cc1cc(NC(=O)c2ccc3c(c2)OCCO3)no1	aSyn 5UTR inh 61.8
O=C(c1ccco1)N1CCN(S(=O)(=O)Cc2ccccc2Cl)CC1	none
Cc1nnc(SCC(=O)N2CCCC2)n(N)c1=O	none
CC1(C)CC(Nc2ccc(Nc3ccccc3)cc2)CC(C)(C)N1	BaF3 tox 29, Ba/F3 V617F tox 77 (no result: APP 5UTR inh)
COc1ccc(C(=O)NCCNC(=O)c2cnccn2)cc1OC	none (no result: APP 5UTR inh, BaF3 tox, Ba/F3 V617F tox)
Cc1ccccc1/C=C/c1cc[n+](C)cc1	BaF3 tox 58.5, Ba/F3 V617F tox 50.1
Cc1ccccc1-c1nc(CS(=O)CC(=O)NCc2ccccn2)c(C)o1 (stereo not given)	none (no result: APP 5UTR inh, BaF3 tox, Ba/F3 V617F tox)
COc1cccc(C2=NN(C(=O)c3ccco3)C(c3ccco3)C2)c1 (stereo not given)	none (no result: APP 5UTR inh, BaF3 tox, Ba/F3 V617F tox)
O=C(Nc1cnn(Cc2ccc(Cl)c(Cl)c2)c1)C12CC3CC(CC(C3)C1)C2	none
O=C(CN(C(=O)CNC(=O)c1cccs1)c1ccccc1F)NC1CCCC1	none (no result: APP 5UTR inh, BaF3 tox, Ba/F3 V617F tox)
Cc1cc(=O)[nH]c(N/N=C/c2cccc(Br)c2)n1	none (no result: APP 5UTR inh, BaF3 tox, Ba/F3 V617F tox)
COC(=O)c1ccc(C2C(C#N)=C(N)Oc3cc(N)ccc32)cc1 (stereo not given)	none (no result: APP 5UTR inh, BaF3 tox, Ba/F3 V617F tox)
COc1c(Cl)cc(Cl)cc1/C=N/n1cnnc1	APP 5UTR inh 55
CC(C)(C)C(=O)Cn1ncc(Cl)c(Cl)c1=O	APP 5UTR inh 50.5
Cc1cc(C)c(OCC(=O)Nc2nc3ccccc3[nH]2)c(C)c1	none
COc1cccc(CNC(=O)Cn2ncc3c(=O)oc4ccccc4c32)c1	BaF3 tox 62.2, Ba/F3 V617F tox 61.0 (no result: APP 5UTR inh)
O=Cc1ccccc1OCc1nnsc1Cl	none
CCOc1ccc(-c2nc(CSCC(=O)NCc3ccco3)c(C)o2)cc1	APP 5UTR inh 48.5
COc1cc2c(cc1OC)C(C)N(C(=O)c1ccc(Cl)c(S(=O)(=O)N3CCCCC3)c1)CC2 (stereo not given)	none (no result: APP 5UTR inh, BaF3 tox, Ba/F3 V617F tox)
COc1ccc(C(=O)NC(=S)NNC(=O)c2cnccn2)cc1OC	aSyn 5UTR inh 90
Clc1ccc(C[n+]2cc(-c3ccccc3)n3c2CCC3)cc1Cl	BaF3 tox 71.2, Ba/F3 V617F tox 85.3
CN1C(=O)NC(NC(=O)c2ccco2)(C(F)(F)F)C1=O (stereo not given)	none
CN(C(=S)NCCN1CCOCC1)C(c1ccccc1)c1ccccc1	BaF3 tox 44.0
COc1cccc(C2=NOC(C(=O)NCc3ccc(F)cc3)C2)c1 (stereo not given)	none
N#Cc1ccc(NC(=O)Nc2ccc(Oc3ccc(NC(=O)Nc4ccc(C#N)cc4)cc3)cc2)cc1	aSyn 5UTR inh 73.7 (no result: APP 5UTR inh)
COc1ccc(-c2csc(/C=C/c3ccc4c(c3)OCO4)n2)cc1OC	none
CCC(=O)Nc1nc2ccccc2n1Cc1ccc(Cl)cc1	aSyn 5UTR inh 72
O=C(/C=C/c1cccc(Cl)c1)c1ccc([N+](=O)[O-])o1	aSyn 5UTR inh 91.2 (no result: APP 5UTR inh, IEC-6 tox, KLF5 inhibitor, BaF3 tox, Ba/F3 V617F tox)
Cc1cc(NC(=O)CCC(=O)N(Cc2ccco2)C2(C(=O)NC3CCCC3)CCCCC2)no1	none (no result: APP 5UTR inh, BaF3 tox, Ba/F3 V617F tox)
O=C(Nc1ccncc1)c1ccc(-c2ccccc2)cc1	BaF3 tox 32.1
COC(=O)c1ccccc1NC(=O)CNc1cc(Cl)ccc1N1CCOCC1	none
Cn1c(SCCOc2ccccc2Cl)nnc1-c1cccs1	BaF3 tox 37.1, Ba/F3 V617F tox 34.9
C/C(=N/NC(=O)c1ccccn1)c1ccc(O)cc1	none (no result: APP 5UTR inh)
CCOC(=O)/C(=C\c1ccccc1)C(=O)c1cc(C(C)=O)c(Nc2ccccc2)s1	none
CCC(=O)Nc1nc2ccccc2n1CCN1CCOCC1	none
COc1ccc(NS(=O)(=O)c2cccc3ccccc23)cc1	none (no result: APP 5UTR inh, IEC-6 tox, KLF5 inhibitor, BaF3 tox, Ba/F3 V617F tox)
Cc1ccc(C(=O)Nc2cccc(C(=O)O)c2)cc1	aSyn 5UTR inh 86.9
CCN1CCN(CCCN(Cc2ccco2)C(=S)Nc2ccc(Cl)cc2)CC1	BaF3 tox 29, Ba/F3 V617F tox 36
Cc1[nH]c2ccccc2c1/C=C/c1cc[n+](C)cc1	BaF3 tox 76.6, Ba/F3 V617F tox 84.9
O=C1c2ccccc2S(=O)(=O)N1Cc1nc2ccccc2s1	aSyn 5UTR inh 112
CCOc1ccc(NS(=O)(=O)c2ccc(C(=O)N3CCN(c4ncccn4)CC3)cc2)cc1	BaF3 tox 31
CC(=O)NCc1nc2ccccc2n1Cc1ccccc1C	none
COc1ccc(S(=O)(=O)N2c3cc(Cl)ccc3Oc3nc4ccccc4nc32)cc1	aSyn 5UTR inh 99.6
CC(=O)/C(N=Nc1c(C)n(C)n(-c2ccccc2)c1=O)=C(\C)O	APP 5UTR inh 79
Cc1ccc(C)c(OCC(O)CN2CCC(CN3C(=O)c4cccc5cccc(c45)C3=O)CC2)c1 (stereo not given)	APP 5UTR inh 69
O=C(Nc1ccccc1)Nc1ccc(Cl)nc1Cl	none (no result: APP 5UTR inh, IEC-6 tox, KLF5 inhibitor, BaF3 tox, Ba/F3 V617F tox)
Cn1c(=O)c2[nH]c(COc3ccc(C(C)(C)C)cc3)nc2n(C)c1=O	BaF3 tox 48.1, Ba/F3 V617F tox 25.6 (no result: APP 5UTR inh)
O=c1cccc2c1c1cc[nH]c3ccc(=O)n2c31	aSyn 5UTR inh 78.9 (no result: APP 5UTR inh, IEC-6 tox, KLF5 inhibitor, BaF3 tox, Ba/F3 V617F tox)
CCn1c(=N)c(C(=O)NC)cc2c(=O)n3cccc(C)c3nc21	none (no result: IEC-6 tox, KLF5 inhibitor, aSyn 5UTR inh, BaF3 tox, Ba/F3 V617F tox)
COc1ccc(S(=O)(=O)N2CCOCC2)cc1C(=O)N1CCCCC1	none (no result: APP 5UTR inh, BaF3 tox, Ba/F3 V617F tox)
O=C(COc1ccc(/C=C2/NC(=O)NC2=O)cc1)Nc1ccc(F)cc1	none (no result: APP 5UTR inh, BaF3 tox, Ba/F3 V617F tox)
CCOc1ccc(-n2c(-c3ccccc3)c[n+]3c2CCC3)cc1	BaF3 tox 68.4, Ba/F3 V617F tox 79.0
COc1ccc(NS(=O)(=O)c2ccc(N3CCOCC3)c(NC(=O)c3ccc(F)cc3)c2)cc1	BaF3 tox 42.8, Ba/F3 V617F tox 38.4
CCC(=O)Nc1nc2ccccc2n1Cc1ccccc1Cl	aSyn 5UTR inh 72 (no result: APP 5UTR inh)
COCCn1c(SCC(=O)N2CCCc3ccccc32)nc2ccccc2c1=O	BaF3 tox 60
C=CCn1c(Cc2cccs2)nnc1SCC(=O)Nc1ccc(C(=O)OCC)cc1	APP 5UTR inh 47.4
Cc1ccc(CNC(=O)c2ccc(N3CCC4(CC3)CC(c3ccccc3)=NO4)c(NC(=O)c3ccc(Br)cc3)c2)cc1	none (no result: APP 5UTR inh, BaF3 tox, Ba/F3 V617F tox)
N/C(=N\OC(=O)c1ccccc1[N+](=O)[O-])c1ccccn1	BaF3 tox 36.8
Cc1ccc2[nH]c3c(c2c1)CN(C(=O)CN1CCN(c2cccc(C)c2C)CC1)CC3	none
CC(C)n1cc(/C=C/c2cc[n+](C)cc2)c2ccccc21	none (no result: APP 5UTR inh, BaF3 tox, Ba/F3 V617F tox)
Cc1cc(C)c2c(=O)[nH]c(SCC(=O)N3CCCCC3)nc2n1	BaF3 tox 37, Ba/F3 V617F tox 37
Cc1ccc(NC(=O)c2cc(-n3cnnc3)ccc2Cl)cc1	none
O=C(N/N=C/c1cccc(O)c1)c1ccc2c(c1)OCCO2	none (no result: APP 5UTR inh, BaF3 tox, Ba/F3 V617F tox)
